From PubChem BioAssay AID686979 (National Center for Advancing Translational Sciences (NCATS), 2013) come the findings set out here.

In all, about 420,000 compounds went through this assay and about 50,000 (12%) were called active. Inconclusive results (about 26%) are left out. This is one part of a sample in which actives are shown more often than they occur. Unmarked numbers belong to inactive results. Calls come from the whole dose curve; as a rule, active = well fitted inhibition curve with a large enough effect; inconclusive = small, poorly fitted or top-dose-only effect; inactive = flat fitted curve, though single readings scatter.
% is set by controls: 0 for no effect and ±100 for the full control effect; potency is the fitted concentration of half-maximal effect.

The nature of the assay: qHTS for Inhibitors of human tyrosyl-DNA phosphodiesterase 1 (TDP1): qHTS in cells in presence of CPT. Note: nearly all actives have a fitted effect of over 55% in size. As to conditions: chicken DT40 Tdp1-/-;hTDP1 cells + 20 nM CPT, ATP luminescence, 48 h; series mostly up to 46.2 µM; activity change, negative = growth inhibition: at the top concentration. In short, it runs like this:
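Chicken DT40 Tdp1-/- cells stably complemented with human TDP1 were seeded at 400 cells/well in medium containing 20 nM camptothecin, exposed to pin-transferred compounds, and grown at 37 °C for at least 48 hr. Viability was read as ATP luminescence.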
(In general: Quantitative high-throughput screening tests each substance at several concentrations.)
As to `CCCCn1c(SCC(=O)N2CCCC2=O)nc2cc(S(N)(=O)=O)ccc21`, the “activity change, negative = growth inhibition” value was -16%.
On to `CC(C)OC(=O)CN1C(=O)C(=O)c2ccccc21`, for which the Potency was 13 µM (active).
Take `COc1ccc(CCNC(=O)c2cnc3sc(N4CCCCCC4)nn3c2=O)cc1OC`: the Potency was 11.6 µM (active).
In the case of `COc1c(O)ccc2c1CN1CCc3cc4c(cc3C1C2)OCO4` (stereo not given), the Potency was 14.6 µM (active).
Consider `COc1ccc(S(=O)(=O)N2CCCC2CNC(=O)C(=O)NC2CC2)cc1` (stereo not given), for which the “activity change, negative = growth inhibition” value is 7.32%.
The same measure, in the same setting: under `COc1cccc(NC(=O)COc2cc(C)cc3oc(=O)cc(C)c23)c1` stands -0.0121%; under `CC(=O)C(CC(=O)N1CCCC1)C(=O)Nc1ccc(Cl)cc1` (stereo not given), -3.12%.
Take `O=C(NNC(=S)NC(=O)c1cn(-c2ccccc2)nc1-c1ccccc1)c1ccncc1`: the Potency is 14.6 µM (active).
As to `CCN(C(=O)C1CCCN(c2nc(-c3ccc(OC)cc3)no2)C1)c1ccc(OC)cc1` (stereo not given), the Potency was 16.4 µM (active).
Regarding `Cc1cc(C)n(CCNCc2c(C(=O)N3C[C@@H](C)O[C@@H](C)C3)nc3ccc(Cl)cn23)n1`, the “activity change, negative = growth inhibition” value is 7.87%.
`COc1cc(C(=O)NCCS(=O)(=O)N2CCN(c3ccccc3)CC2)cc(OC)c1OC`: the Potency is 20.6 µM (active).
Same read-out and setting: in the case of `Cc1cccc(-n2c(SCC(=O)Nc3cccc(S(=O)(=O)NC4=NCCCCC4)c3)nc3ccccc3c2=O)c1C` it was 5.17 µM (active).
As to `CC(=O)N1c2ccc(S(=O)(=O)N3CCC(C(=O)NCc4ccc(F)cc4)CC3)cc2CC1C` (stereo not given), the “activity change, negative = growth inhibition” value was -26.5%.
The same measure, in the same setting: under `COc1ccc(OCCCC(=O)OC(C)C(=O)Nc2ccccc2[N+](=O)[O-])cc1` (stereo not given) stands 4.09%; under `CC(C)C(C(=O)NCc1ccco1)N(CC1CCCO1)C(=O)CNS(=O)(=O)c1ccc(F)cc1` (stereo not given), 1.31%.
On to `COC(=O)c1ccc(C(=O)NC2CC(C)(C)Cc3c2cnn3-c2ccc(F)cc2)nc1` (stereo not given), for which the Potency is 1.84 µM (active).
For `N#C/C(=C(\O)C(F)(F)F)c1nnc2n1CCCCC2`, the “activity change, negative = growth inhibition” value is -13.9%.
As to `COc1ccccc1NC(=S)N1CCN(c2ccc(F)cc2)CC1`, the “activity change, negative = growth inhibition” value was -1.31%.
Same read-out and setting: under `COc1ccc(C(=O)N[C@H](C(=O)NCc2ccccc2)C(C)C)cc1` stands 1.15%.
With `COc1ccc(CCNS(=O)(=O)c2ccc(F)cc2)cc1OC`, the “activity change, negative = growth inhibition” value was -13.6%.
In the case of `COCCN(C(=O)CSCc1ccc(C)cc1)c1c(N)n(CC(C)C)c(=O)[nH]c1=O`, the “activity change, negative = growth inhibition” value is 9.75%.
Take `Cc1ccc(-c2onc(C)c2C)cc1S(=O)(=O)Nc1ccccn1`: the “activity change, negative = growth inhibition” value was -17.1%.
Turning to `CCOC(=O)[C@]12CCCC=C1N(Cc1ccc(Cl)cc1Cl)C(=O)[C@H](CC(=O)N1CCCCC1)C2`, the Potency is 20.6 µM (active).
As for `CCC1CCC2(CC1)NC(=O)N(CC(=O)Nc1ccc(OC)cc1)C2=O` (stereo not given), the “activity change, negative = growth inhibition” value is -25.3%.
Still for that read-out and setting: in the case of `Cn1c(=O)n(Cc2ccco2)c(=N)c2c3c(sc21)CCCC3` it was -26.4%.
Still for that read-out and setting: in the case of `CCn1c(COc2c(C)cccc2C)nnc1SCc1nc2ccccc2c(=O)[nH]1` it was -29.2%.
For `Cc1c(S(=O)(=O)NC(C)c2ccccc2)c(=O)n(C)c(=O)n1C` (stereo not given), the “activity change, negative = growth inhibition” value is 1.47%.
For `CCc1nn(CC(=O)Nc2cccc(C)c2C)c(=O)c2cc3sccc3n12`, the “activity change, negative = growth inhibition” value is -1.63%.
As for `Fc1ccc2cnc(-c3ccccc3)cc2c1`, the “activity change, negative = growth inhibition” value was -40.8%.
With `COc1cc(/C=C2\SC(=S)N(Nc3ncc(C(F)(F)F)cc3Cl)C2=O)cc(OC)c1OC`, the “activity change, negative = growth inhibition” value was -17.6%.
For the compound `CC1(C(=O)NS(=O)(=O)c2ccccc2)CCN1C(=O)c1ccccc1` (stereo not given), the “activity change, negative = growth inhibition” value is 5.22%.
As for `O=C(Nc1ccccc1Cl)O/N=C(/c1ccccc1)c1ccccn1`, the “activity change, negative = growth inhibition” value is 4.12%.
Same read-out and setting: in the case of `O=C(NC1CC(=O)N(c2ccc(F)cc2)C1)C1CCCCC1` (stereo not given) it was 8.8%; in that of `CSc1nc2ccccc2c(=O)n1Cc1ccc(F)cc1`, -1.98%.
As for `CCCCC(=O)NCc1ccc(F)cc1`, the “activity change, negative = growth inhibition” value was 7.38%.
`COc1ccc(S(=O)(=O)NCCc2c[nH]c3ccccc23)cc1OC`: the “activity change, negative = growth inhibition” value is -12.3%.
Same read-out and setting: in the case of `CCOC(=O)N1CCC(N2Cc3cccc(C(=O)Nc4ccc(S(=O)(=O)N(CC)CC)cc4)c3C2=O)CC1` it was -18.8%; in that of `O=C(NC1CC(=O)N(c2ccc(F)cc2)C1)c1cccs1` (stereo not given), -7.52%.
As for `COc1ccc(CCNC(=O)COc2ccc3c(c2)OCO3)cc1`, the “activity change, negative = growth inhibition” value was -12.7%.
For `Nc1[nH]c(C(=O)c2ccccc2)c(-c2ccc(Br)cc2)c1C(=O)NC1CC1`, the “activity change, negative = growth inhibition” value is -9.96%.
Consider `COc1cccc(C(=O)Nc2ccc(N3CCCC3)cc2)c1`, for which the Potency is 9.2 µM (active).
For `O=C(CSc1nc2ccc([N+](=O)[O-])cc2[nH]1)c1ccc(Cl)cc1`, the “activity change, negative = growth inhibition” value is -27%.
Still for that read-out and setting: under `CCCNC(=O)C[C@@H]1CC[C@@H]2[C@H](COC[C@H](O)CN2C(=O)c2cc(Cl)cc(Cl)c2)O1` stands 15.3%; under `Cc1ccc(S(=O)(=O)N2CCOCC2)cc1NC(=O)COC(=O)c1cnccn1`, -0.832%.
Take `COc1ccc(OC)c(CNC(=O)C2CCCN(c3nc4ccccc4o3)C2)c1` (stereo not given): the “activity change, negative = growth inhibition” value is -4.53%.
For the compound `COC(C[C@@H](O)C[C@H](O)[C@H](C)OCc1ccccc1)OC`, the “activity change, negative = growth inhibition” value was -2.51%.
For `Cc1c(C)c(C)c(S(=O)(=O)N2CCC3(CC2)OCCO3)c(C)c1C`, the “activity change, negative = growth inhibition” value was -19.7%.
On to `COc1ccc(C(=O)O)cc1S(=O)(=O)NC1CCN(Cc2ccccc2)CC1`, for which the “activity change, negative = growth inhibition” value was 14.9%.
The same measure, in the same setting: in the case of `CC(C)(C)OC(=O)C[C@@H]1C/C=C\C[C@@H](CC(=O)NCCO)C(=O)N[C@H](Cc2c[nH]c3ccccc23)COC1=O` it was -1.37%; in that of `O=C(CN1CCOCC1)N/N=C/c1ccc(-c2ccc(Br)cc2)o1`, 15.3%.
